Measurements: PubChem BioAssay AID1159580 (chemical genetic matrix, 2015)
“And” between values parts separate entries of the source, which are not always exact repeats. Identical values can stand only once. Hit rate of the full screen: of about 5,500 compounds, about 2,000 (36%) were called active. Another 18% or so got no clear call; they are omitted. Rule as the data show it: active = normalized growth mostly below about 0.91 (no sharp cut-off); inconclusive = no clear call, values can overlap the other calls; inactive = mostly above about 0.92. This is one part of the list.

Experiment: chemical genetic growth profiling, strain panel (AID 1159580);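 also: tested at 20 µM; growth read once vehicle control cultures reached saturation at 30 °C; 1 = growth at the plate median or of vehicle wells; lower values mean less growth of the strain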
Details: S. cerevisiae deletion strains, growth OD

Measured: normalized growth

O=C(O)c1cccnc1C(=O)O
inactive: locus YAL013W, strain DEP1, active compounds read low 1.01 and 1.02 | locus YAL021C, strain ccr4, active compounds read low 1.02 | locus YAL026C, strain drs2, active compounds read low 1 | locus YAL030W, strain snc1, active compounds read low 0.999 | locus YAL040C, strain CLN3, active compounds read low 1.05 | locus YBL061C, strain skt5, active compounds read low 1 | locus YBR009C, strain hhf1, active compounds read low 1.03 | locus YBR021W, strain FUR4, active compounds read low 1.03 | locus YBR023C, strain chs3, active compounds read low 0.996 | locus YBR171W, strain sec66, active compounds read low 0.992 | locus YBR229C, strain ROT2, active compounds read low 1.03 | locus YBR231C, strain swc5, active compounds read low 1.04 | locus YBR279W, strain paf1, active compounds read low 0.998 | locus YCL011C, strain gbp2, active compounds read low 1.02 | locus YCL016C, strain dcc1, active compounds read low 1.01 | locus YCL029C, strain bik1, active compounds read low 0.991 | locus YCL061C, strain MRC1 (second series), active compounds read low 1 | locus YCL069W, strain vba3, active compounds read low 1 | locus YCR088W, strain abp1, active compounds read low 0.99 | locus YDL005C, strain med2, active compounds read low 0.98 | locus YDL035C, strain GPR1, active compounds read low 1.03 | locus YDL040C, strain nat1, active compounds read low 0.985 | locus YDL074C, strain BRE1, active compounds read low 1.07 | locus YDL101C, strain DUN1, active compounds read low 1.04 | locus YDL134C, strain PPH21, active compounds read low 1.03 | locus YDL185W, strain tfp1, active compounds read low 0.976 | locus YDL192W, strain arf1, active compounds read low 1 | locus YDR001C, strain nth1, active compounds read low 0.99 | locus YDR069C, strain doa4, active compounds read low 1 | locus YDR101C, strain arx1, active compounds read low 0.997 | locus YDR137W, strain rgp1, active compounds read low 1.01 | locus YDR150W, strain NUM1, active compounds read low 1.02 | locus YDR159W, strain sac3, active compounds read low 0.986 | locus YDR162C, strain NBP2, active compounds read low 1.02 | locus YDR195W, strain ref2 1.05 | locus YDR297W, strain sur2, active compounds read low 1 | locus YDR318W, strain mcm21, active compounds read low 0.997 | locus YDR334W, strain swr1, active compounds read low 0.979 | locus YDR335W, strain msn5, active compounds read low 1 | locus YDR363W, strain ESC2, active compounds read low 1.04 | locus YDR388W, active compounds read low 0.986 | locus YDR392W, strain spt3, active compounds read low 0.984 | locus YDR502C, strain sam2, active compounds read low 1.01 | locus YEL003W, strain gim4, active compounds read low 0.995 | locus YEL037C, strain rad23, active compounds read low 0.989 | locus YEL061C, strain CIN8 (second series), active compounds read low 0.979 | locus YEL061C, strain CIN8, active compounds read low 1.02 | locus YER002W, strain NOP16, active compounds read low 0.994 | locus YER015W, strain faa2, active compounds read low 1.01 | locus YER016W, strain bim1, active compounds read low 0.967 | locus YER110C, active compounds read low 1 | locus YER111C, strain swi4, active compounds read low 0.986 | locus YER155C, strain BEM2 (second series), active compounds read low 1.05 | locus YER155C, strain BEM2, active compounds read low 1.01 | locus YER167W, strain BCK2, active compounds read low 1.02 | locus YFR010W, strain ubp6, active compounds read low 1.03 | locus YGL078C, strain dbp3, active compounds read low 0.983 | locus YGL086W, strain mad1, active compounds read low 1.01 | locus YGL167C, strain pmr1, active compounds read low 1 | locus YGL173C, strain kem1, active compounds read low 1 | locus YGL227W, strain vid30, active compounds read low 0.972 | locus YGL240W, strain doc1, active compounds read low 1.01 | locus YGL248W, strain PDE1, active compounds read low 1.03 | locus YGL253W, strain hxk2, active compounds read low 1.01 | locus YGR078C, strain PAC10, active compounds read low 1.01 | locus YGR135W, strain pre9, active compounds read low 1.01 | locus YGR229C, strain SMI1, active compounds read low 1.04 | locus YGR252W, strain gcn5, active compounds read low 0.938 | locus YHR013C, strain ard1, active compounds read low 1 | locus YHR027C, strain rpn1, active compounds read low 1.02 | locus YHR030C, strain SLT2, active compounds read low 1.02 and 0.992 | locus YHR079C, strain IRE1 (second series), active compounds read low 0.981 | locus YHR079C, strain IRE1, active compounds read low 1 | locus YHR094C, strain hxt1, active compounds read low 0.983 | locus YHR129C, strain ARP1, active compounds read low 1.01 | locus YHR142W, strain chs7, active compounds read low 1.02 | locus YHR200W, strain rpn10, active compounds read low 0.984 | locus YIL066C, strain RNR3, active compounds read low 1.05 | locus YIL073C, strain SPO22, active compounds read low 1.01 | locus YIL125W, strain kgd1, active compounds read low 0.971 | locus YIR030C, strain dcg1, active compounds read low 0.998 | locus YJL092W, strain hpr5, active compounds read low 0.99 | locus YJL095W, strain BCK1 (second series), active compounds read low 1.01 | locus YJL095W, strain BCK1, active compounds read low 1.07 and 0.998 | locus YJL115W, strain asf1, active compounds read low 0.984 | locus YJL129C, strain trk1, active compounds read low 0.986 | locus YJL134W, strain LCB3, active compounds read low 1.01 | locus YJL154C, strain vps35, active compounds read low 0.998 | locus YJL164C, strain tpk1, active compounds read low 1.03 | locus YJL166W, strain qcr8, active compounds read low 1.03 | locus YJL168C, strain set2, active compounds read low 0.978 | locus YJL187C, strain SWE1 (second series), active compounds read low 1.05 | locus YJL187C, strain SWE1, active compounds read low 1 | locus YJR043C, strain POL32, active compounds read low 1.02
